KDM5B inhibitor: inhibitors of human KDM5B histone demethylase; Q9UGL1; KDM5B demethylase, FDH-coupled NADH fluorescence (FDH is formaldehyde dehydrogenase); Potency, µM (doses to about 57.7 µM), most hits filed as inhibitors; hit rate 2.6% among 220,000; AID 1347165; also: nearly all actives have a fitted effect of over 70% in size
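Measured: NADH fluorescence change, 30 min, RT. System: KDM5BΔAP 200 nM final, H3K4me3 peptide, α-KG, Fe(II), ascorbate, NAD⁺ plus FDH, pH 7.5 HEPES. Compounds: titrated, 10 min pre-incubation with enzyme.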
IP6K1 inh: blocks human inositol hexakisphosphate kinase 1; IP6K1 kinase, ADP-Glo luminescence, 2 h; active compounds read low; activity change, % (series mostly up to about 58 µM); hit rate 0.81% among 140,000; in the data active = activity change below about -25%
Target sequence (Q92551 whole entry, looked up): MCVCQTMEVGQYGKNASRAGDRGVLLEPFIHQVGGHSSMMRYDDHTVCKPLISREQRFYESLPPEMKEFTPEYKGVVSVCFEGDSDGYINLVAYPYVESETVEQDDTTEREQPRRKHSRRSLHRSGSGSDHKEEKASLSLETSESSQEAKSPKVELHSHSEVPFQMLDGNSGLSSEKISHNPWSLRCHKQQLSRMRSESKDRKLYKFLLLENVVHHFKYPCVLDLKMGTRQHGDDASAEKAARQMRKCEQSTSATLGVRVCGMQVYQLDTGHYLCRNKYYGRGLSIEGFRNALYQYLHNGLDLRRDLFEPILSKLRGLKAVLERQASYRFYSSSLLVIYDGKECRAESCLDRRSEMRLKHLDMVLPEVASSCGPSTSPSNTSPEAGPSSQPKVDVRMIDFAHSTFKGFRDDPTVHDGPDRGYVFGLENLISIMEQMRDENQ
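ADP-Glo luminescence measures ADP made by human IP6K1 during a 2 h RT reaction with ATP/IP6 (mix at 1.3 mM/130 uM); top library doses 57.5 and 19.1 uM final.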
IP6K1 inh cnf: human IP6K1 inhibition, confirmatory; shares compounds with IP6K1 inh; recombinant IP6K1 kinase, ADP-Glo luminescence, 2 h; Potency, µM (highest dose often 49 µM), most hits filed as inhibitors; hit rate 13% among 1,200; AID 1645852; also: nearly all actives have a fitted effect of over 65% in size
Of the large screens only hits and unclear results are named; the others gave an inactive call (follow-up assays come after a bar, where shown). Only some compounds are listed: those with a hit (about 2.8% of all), similar ones and a draw of the others. Unless noted, calls follow the shape of the dose curve; as a rule, active = well fitted inhibition curve with a large enough effect; inconclusive = small, poorly fitted or top-dose-only effect; inactive = no such curve, though single readings can be large or run the other way.

COc1cccc([S+](=O)([O-])N2CCC3(C2)NC(=O)c2ccccc2O3)c1 (configuration not stated)	none
Cn1c(=O)c2c([nH]c(=O)n2C)n(Cc2ccccc2)c1=O	none (no result: IP6K1 inh)
CCN(CC)CCNC(=O)C(C)c1n[nH]c(=O)c2ccccc12 (configuration not stated)	none (no result: IP6K1 inh)
Cn1nnnc1Sc1ncnc2scc(-c3ccc(C#N)cc3)c12	none (no result: KDM5B inhibitor, IP6K1 inh) | IP6K1 inh cnf inactive
CC(C)NC(=O)c1ccc(-c2ccc(N3CCCCCC3)nc2)cc1	none
CCOC(=O)[C@@H]1CN([S+](=O)([O-])c2ccccc2)[C@H]2c3ccccc3O[C@@H]12	none (no result: KDM5B inhibitor)
O=C(c1ccc2nccn2c1)N1CCCC1	KDM5B inhibitor inconclusive
Cc1c(C)n(C)c2ccc(C(=O)N3CCN(c4ccccc4)CC3)cc12	IP6K1 inh -27 | IP6K1 inh cnf inactive
O=C(NCc1cccs1)c1noc(-c2ccc(F)cc2)n1	none
COCC1CN(Cc2ccccc2)C(=O)c2ccc(C)nc2O1 (configuration not stated)	none (no result: KDM5B inhibitor)
CCc1nc2c(c(-c3ccc(Cl)cc3)n1)CN(CC1CC1)CC2	KDM5B inhibitor inconclusive
CCC(C)NC(=O)NCC12CC3CC(CC(C3)C1)C2 (configuration not stated)	none (no result: IP6K1 inh)
O=c1ncn(CC2CC2)c2ccc(-c3ccoc3)nc12	KDM5B inhibitor 32µM, IP6K1 inh -32 | IP6K1 inh cnf inactive
O=C(Cc1n[nH]c(=O)c2ccccc12)Nc1ccc(F)cc1	none (no result: IP6K1 inh)
Cc1[nH]c(/C=C2\C(=O)Nc3ccccc32)c(C)c1CCC(=O)O	none (no result: KDM5B inhibitor, IP6K1 inh) | IP6K1 inh cnf inactive
O=C1OC2(c3ccccc31)c1cc(Br)c(O)c(Br)c1Oc1c2cc(Br)c(O)c1Br	IP6K1 inh -69 (no result: KDM5B inhibitor) | IP6K1 inh cnf 3.3µM
COC(=O)CNC(=O)c1nc(C(C)(C)C)c2cnccn12	KDM5B inhibitor 112µM
CCCCOc1ccccc1C1CC(=O)Nc2cc(C)c(C)cc21 (configuration not stated)	IP6K1 inh -28 | IP6K1 inh cnf inactive
O=C(Cc1cccc(Cl)c1)N1CCN(c2nccc(Nc3ccccc3F)n2)CC1	none (no result: KDM5B inhibitor)
Cc1ccc(C(=O)NC2=NC(c3ccc(C)cc3)CC(=O)N2)cc1 (configuration not stated)	IP6K1 inh -26 | IP6K1 inh cnf inactive
CN1CCC[C@@H]1c1cccnc1	IP6K1 inh -31 (no result: KDM5B inhibitor) | IP6K1 inh cnf inactive
CC#CCn1cc2c3c(cccc31)[C@H](CC(C)C)N[C@H](C(=O)NCCN(C)C)C2	KDM5B inhibitor inconclusive
COCc1nc2nccc(-c3cc(OC)c(OC)c(OC)c3)n2n1	none
CN(C)C(=O)c1cccnc1OC1CCNCC1	KDM5B inhibitor inconclusive
C=CCOc1c(OC)ccc2c1CN(CCOC)C(=O)CCN2CC(O)COc1ccc(OC)cc1 (configuration not stated)	none (no result: KDM5B inhibitor)
CN1C(=O)NC(Cc2c[nH]c3c(Cl)cccc23)C1=O (configuration not stated)	none (no result: KDM5B inhibitor, IP6K1 inh) | IP6K1 inh cnf inactive
Cc1cccc(NS(=O)(=O)c2nnc(NC(=O)c3cccc(C)c3)s2)c1	none
CC(C)CCN(Cc1ccco1)C(=O)Cn1ncc2c([nH]c3ccccc32)c1=O	KDM5B inhibitor inconclusive, IP6K1 inh -29 | IP6K1 inh cnf inactive
COC(=O)c1ccc(NC(=O)CN(C)S(=O)(=O)c2ccc(Br)s2)cc1	IP6K1 inh -45 | IP6K1 inh cnf inconclusive
O=C(CCn1c(=O)oc2cc(S(=O)(=O)N3CCCC3)ccc21)Nc1ccc(OC(F)(F)F)cc1	none (no result: IP6K1 inh)
CCCCNC(=O)c1cc(Sc2ccc(OCC)cc2)nc2ccccc12	IP6K1 inh -26 | IP6K1 inh cnf inactive
O=[S+]([O-])(c1ccc(Cl)cc1)c1nnn2c1nc(NC1CC1)c1ccccc12	none
O=C(Cn1ccn2nc3c(c2c1=O)CCCCC3)Nc1ccccc1F	KDM5B inhibitor inconclusive
CCCN1CNC(=S)N(N2CN(CCC)CNC2=S)C1	none (no result: IP6K1 inh)
Cc1cc(C)cc(N(CC(=O)Nc2ccc(C)cc2Cl)S(=O)(=O)c2c(C)[nH]c(=O)[nH]c2=O)c1	IP6K1 inh -27 | IP6K1 inh cnf inactive
CCCCn1c(=O)c2ccccc2n(CC(=O)Nc2cccc(C(F)(F)F)c2)c1=O	none (no result: IP6K1 inh)
COc1cc(CC(=O)N2Cc3[nH]cnc3CC2C(=O)O)cc(OC)c1OC (configuration not stated)	none
COc1ccc(NC(=O)CN(C)S(=O)(=O)c2ccc(Br)s2)cc1	none (no result: IP6K1 inh)
COc1ccc(N(CC(=O)NCc2ccc(C)cc2)S(=O)(=O)c2c(C)[nH]c(=O)[nH]c2=O)cc1	IP6K1 inh -25 | IP6K1 inh cnf inactive
Cc1cc2c(C(C)C)c(O)c(O)c(C=O)c2c(O)c1-c1c(C)cc2c(C(C)C)c(O)c(O)c(C=O)c2c1O	IP6K1 inh -59 (no result: KDM5B inhibitor) | IP6K1 inh cnf inconclusive
O=C1NC2(CCN(Cc3ccsc3)C2)Oc2ccccc21 (configuration not stated)	none
O=C(NCc1ccc(F)cc1)c1nc2sccn2c1-c1ccc(C(F)(F)F)cc1	none (no result: KDM5B inhibitor)
O=C1Nc2ccccc2/C1=C/c1csc(-c2ccccc2)n1	none (no result: IP6K1 inh)
COc1ccc(-c2cnc3[nH]cc(CC(=O)Nc4ccncc4)c3c2)cc1	KDM5B inhibitor inconclusive, IP6K1 inh -39 | IP6K1 inh cnf inconclusive
Cn1cnnc1SCC(=O)Nc1ccc(F)cc1	none (no result: IP6K1 inh)
COc1cccc(N2CCN(S(=O)(=O)c3ccc(-c4cnc(C5CC5)o4)cc3)CC2)c1	IP6K1 inh -35 | IP6K1 inh cnf inconclusive
COc1cc(/C=C(\C#N)C(=O)Nc2ccc(OC(F)(F)F)cc2)cc(OC)c1OC	none (no result: IP6K1 inh)
O=C(c1cnc2c(O)cccn2c1=O)N1CCC2(CC1)OCCCC2O (configuration not stated)	KDM5B inhibitor 32µM
Clc1ccc(-c2nn3c(CN4CCOCC4)nnc3s2)cc1	none (no result: IP6K1 inh)
Cn1c(COc2cccc(C(F)(F)F)c2)nnc1SCc1c(F)cccc1Cl	none (no result: IP6K1 inh)
CCc1nc2nc(C)c(NS(=O)(=O)c3ccc(F)c(C)c3)c(=O)n2[nH]1	IP6K1 inh -28 | IP6K1 inh cnf inactive
COc1ccc(C(=O)N2CCN(Cc3ccccc3-c3ccccc3F)CC2)cc1	none (no result: KDM5B inhibitor)
O=C1NC(=O)/C(=C/c2ccc(-c3ccc(F)cc3O)o2)S1	none (no result: KDM5B inhibitor, IP6K1 inh) | IP6K1 inh cnf 2.6µM
Cn1cnnc1SCC(=O)Nc1cc(C(=O)O)cc(C(=O)O)c1	IP6K1 inh -30 | IP6K1 inh cnf inactive
Cn1nnnc1Sc1ncnc2scc(-c3cc4ccccc4o3)c12	none (no result: KDM5B inhibitor, IP6K1 inh) | IP6K1 inh cnf inactive
Fc1cc(F)cc(Cc2nc3nccc(-c4cc5ccccc5o4)n3n2)c1	none
O=C(NC1CCOCC1)[C@@H]1CCCN1c1ccnc2ccnn12	none (no result: KDM5B inhibitor)
CN(Cc1cccc(N2CCN(C(=O)c3c(Cl)cccc3Cl)CC2)c1)[S+](C)(=O)[O-]	none (no result: KDM5B inhibitor)
CCCCNC(=O)Cc1csc2nc(C)c(-c3cc(C)n(-c4cc(F)ccc4C)n3)c(=O)n12	KDM5B inhibitor inconclusive
O=C(NCc1ccccc1)c1cn(C2CN(C(=O)Cc3ccccc3)C2)nn1	none (no result: KDM5B inhibitor)
CCCSc1ncc(Cl)c(C(=O)N(Cc2ccccc2)c2ccc(OC)cc2)n1	none
CC(C)c1nc2c(c(-c3ccc(O)cc3)n1)CCN(CC1CCCCC1)CC2	KDM5B inhibitor inconclusive
O=C(O)c1ccc2c(c1)nc(Nc1cccc(Cl)c1)c1ccncc12	IP6K1 inh -35 (no result: KDM5B inhibitor) | IP6K1 inh cnf inconclusive
